TRPM1 prom inh: inhibitors of MITF-dependent TRPM1 promoter reporter, primary screen, cell-based, SK-MEL-5, single point, luciferase. SK-MEL-5 TRPM1 promoter luciferase, 24 h. inhibition, % at 12.5 µM. 330,000 compounds, 0.83% hits. AID 488899, 2010;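 active means mean inhibition across replicates of 60% or more, whatever share of single replicates reaches that level; inconclusive means some that reach 60%, reason not given; inactive means mean inhibition across replicates below 60%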
Peg3 promoter: Peg3 promoter-driven luciferase inhibitors, primary screen, cell-based, HeLa, luciferase luminescence | HeLa PEG-Prom luciferase reporter, overnight | inhibition, % at 20 µM | 360,000 compounds, 1.7% hits | AID 588405, 2011;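 active means inhibition of at least 50% at 20 µM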
HIF-2a inh: HIF-2a reporter inhibitors, primary screen, luminescence, 786-0 RCC cells; inhibition, % at 18.8 µM; 360,000 compounds, 0.72% hits; 786-0 RCC cells HIF-2a reporter, luciferase luminescence, overnight;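 active means inhibition of the luminescence signal of 40% or more relative to plate controls, in a single-dose primary screen at 18.75 µM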
KKLEB tox: cytotoxicity in KKLEB CF airway cells, primary screen, cytotoxicity control for CF NF-kB inhibitor project, cell-based, uHTS, fluorescence assay plates; KKLEB CF airway cells viability, ATPlite luminescence, overnight; hits give low values; cells stimulated with P. aeruginosa culture filtrate; activity change (cytotoxicity), % at 5 µM; AID 602141, 2011; 360,000 compounds, 0.36% hits;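 active means corrected activity change at or below -50% at 5 µM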
CF NFkB inh: inhibitors of PAF-induced NF-kB signaling, primary screen, cell-based, GFP fluorescence, uHTS; KKLEB NF-kB-GFP reporter, GFP fluorescence overnight; inhibition, % at 5 µM; 360,000 compounds, 0.86% hits; AID 588850, 2011;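 active means at least 50% inhibition at 5 µM, scaled per plate between neutral and stimulator controls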;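 further: PAF is a Pseudomonas aeruginosa culture filtrate used as stimulus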
Shn3 3UTR inh: reduction of Shn3 3'UTR firefly luciferase signal, primary screen, Schnurri-3 inhibitor project, cell-based, Clone20 osteoblasts, set 2; Clone20 osteoblast Shn3 3'UTR firefly luciferase, 24 h; 360,000 compounds, 0.52% hits; inhibition, % at 12.5 µM;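 active means mean inhibition of at least 75% with every replicate also reaching 75%; inconclusive means mean inhibition at least 75% but some replicate below; inactive means mean inhibition below 75%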
A number is an active result; n = inactive; u = inconclusive; x = no result shown. Rows were chosen to be rich in hits. Some 2.7% of all compounds tested hit in one or more screens of this group.

SMILES | TRPM1 prom inh | Peg3 promoter | HIF-2a inh | KKLEB tox | CF NFkB inh | Shn3 3UTR inh
CC(O)C1C=CC=CC(=O)OC2CC3OC4C5OC5(C)CCC4(COC(=O)C4OC4(C)C(O)CO1)C2(C)C31CO1 (configuration not stated) | 70 | 97 | 66 | n | 83 | 92
COC1C(C)OC(OC2CC(C)(O)Cc3cc4c(c(O)c32)C(=O)c2c(O)cc3c(c2C4=O)OC2OC3(C)C(O)C(N(C)C)C2O)C(OC)C1(C)OC (configuration not stated) | 64 | n | n | n | n | n
CC1=C(C)CN2CC(C#N)=C(N)C2C1 (configuration not stated) | x | n | n | n | n | n
CCN(CC)S(=O)(=O)c1ccc(NN=C(C#N)C#N)cc1 | n | n | n | n | 66.9 | n
CCCCCN1C(=O)c2ccccc2[C@@]2(C(=O)OCC)Cc3cc(OC)ccc3[C@@H]12 | x | x | n | x | x | x
O=C1CC2OCC=C3CN4CCC56c7ccccc7N1C5C2C3CC46O (configuration not stated) | x | n | n | n | n | n
CCN1/C(=C\C=C\C2=[N+](CC)c3ccccc3C2(C)C)C(C)(C)c2ccccc21 | 102.2 | 96.5 | 73.7 | n | n | 96.2
COC(=O)C1=C(c2ccc(OCc3ccccc3)c(F)c2)C[C@@H]2CC[C@H]1N2C | x | n | n | n | n | n
CCn1c(O)c(C=Nc2ccc(N3CCOCC3)cc2)c(=O)n(CC)c1=S | n | n | n | n | 57 | n
Cc1cc(-c2ccccc2)cc(-c2ccccc2)[n+]1CCc1ccccc1 | 65 | n | n | n | n | n
CC1=C(N2CC2)C(=O)C(CO)=C(N2CC2)C1=O | 106.2 | 100.5 | 88.5 | -104.5 | 97.3 | 95.7
COc1ccc(/C=C2/C(=O)N(Cc3ccco3)C(=O)N(C(C)C)C2=O)cc1 | n | n | n | n | n | n
CCOC(=O)[C@]12Cc3cc(C)ccc3[C@H]1N(C1CCCCC1)C(=O)c1cc(OC)ccc12 | x | x | 85 | x | x | x
ClCCN(CCCl)c1ccc(C=Cc2ccncn2)cc1 | x | n | n | n | n | n
CCOP(=O)(OCC)C(NC(=O)c1ccccc1)=C(Cl)Cl | n | n | n | n | n | n
CC(=O)OC(C)(C)/C=C/C(=O)C(C)(O)C1C(O)CC2(C)C3CC=C4C(CC(O)C(=O)C4(C)C)C3(C)C(=O)CC12C (configuration not stated) | 88.4 | 97.2 | 78.3 | -83.2 | 88.9 | n
C[C@@H]1CN([C@@H](C)CO)C(=O)CCCn2cc(nn2)CO[C@H]1CN(C)C(=O)Oc1ccc2ccccc2c1 | x | n | n | n | n | n
OC(Cn1c2ccccc2c2ccccc21)C[n+]1cccc2ccccc21 (configuration not stated) | n | 59 | n | n | n | n
O=C(c1ccc(Cl)cc1)C1CCCN(Cc2cccc3cccnc23)C1 (configuration not stated) | n | n | n | n | n | n
O=c1[nH]c2ccccc2n1C1CCN(Cc2ccc(-c3nc4ccc(F)cc4nc3-c3ccccc3)cc2)CC1 | x | x | n | x | x | x
Brc1ccc2c(c1)C(OC1CN3CCC1CC3)c1ccccc1CS2 (configuration not stated) | u | 110 | n | n | n | n
Clc1cccc(N2Cc3ccccc3-n3nncc3C2)c1 | x | n | n | n | n | n
CCN(CC)CCNC(=O)c1c(O)c2ccccc2n(Cc2ccccc2)c1=O | n | n | n | n | n | n
CCN(CC)CCCNC(=O)c1c(O)c2ccccc2n(Cc2ccccc2)c1=O | n | 54.3 | n | n | n | n
COc1ccc(CN(CCc2c[nH]c3ccccc23)Cc2ccc(OC)cc2)cc1 | n | n | n | n | n | n
SMILES | TRPM1 prom inh | Peg3 promoter | HIF-2a inh | KKLEB tox | CF NFkB inh | Shn3 3UTR inh
CCC(C)NC(=O)CCC(=O)OC1O[C@H]2OC3(C)CC[C@H]4[C@H](C)CCC(C1C)C24OO3 (some centres not stated) | n | n | n | n | n | n
COC(=O)C1=C(c2ccc(OCc3ccccc3)cc2)C[C@@H]2CC[C@H]1N2C(=O)NCCc1ccc(F)cc1 | x | n | n | n | n | n
Cc1cccc(N=C2c3cc([N+](=O)[O-])ccc3-c3c2cc([N+](=O)[O-])cc3[N+](=O)[O-])c1 | n | 86 | n | n | n | n
O=C(O)C(O)(c1ccc(Cl)cc1)C1(O)CCCC1 (configuration not stated) | x | n | n | n | n | n
O=C(NCC1=C(c2ccc3ccccc3c2)C[C@@H]2CC[C@H]1N2Cc1ccco1)c1nccs1 | x | n | n | n | n | n
CC(C)N1C(=O)/C(=C/C=C/c2ccco2)C(=O)N(Cc2ccco2)C1=O | 71.3 | n | 52.7 | n | n | n
COc1ccc(-n2c(/C=C/c3ccc(O)cc3)nc3ccccc3c2=O)cc1 | n | n | n | n | n | n
CCC(C)C(NC(=O)CCCNC(=O)CCC(=O)OC1O[C@H]2OC3(C)CC[C@H]4[C@H](C)CCC(C1C)C24OO3)C(=O)O (some centres not stated) | n | n | n | n | n | 86.6
CCC(c1nnnn1-c1ccc(OC)cc1)N1CCC(n2c(=O)[nH]c3ccccc32)CC1 (configuration not stated) | x | n | n | n | n | n
Clc1ccc(C[n+]2c(-c3ccccc3)cc(-c3ccccc3)cc2-c2ccccc2)cc1 | 92 | 88 | n | n | n | n
O=C(NCP(=O)(Oc1ccccc1)Oc1ccccc1)OCc1ccccc1 | x | n | n | n | n | n
CCn1nc(-c2cccs2)nc2c(=O)n(C)c(=O)nc1-2 | 100 | 118 | 80 | -89 | 98 | 97
C[C@]12C[C@H](O)[C@@H](O)C[C@@H]1CC[C@@H]1[C@@H]2CC[C@]2(C)C(=O)CC[C@@H]12 | x | n | n | n | n | n
C[N+](C)(C)CC1CCCc2ccccc2C1=O (configuration not stated) | n | n | n | n | n | n
CCN1C(=O)C(=C/C=C/c2ccco2)C(=O)N(CC)C1=S | n | n | n | n | n | n
C[C@H]1COc2cc(N3CCN(C)CC3)ccc2S(=O)(=O)N1 | x | x | n | x | x | x
CCOC(=O)C1=C(NC(=S)NC(=O)c2ccccc2)c2ccccc2CC12CCCC2 | n | 50.1 | n | n | n | n
C/C1=C\[C@@H](C)C/C=C/[C@H]2[C@@H]3O[C@]3(C)[C@@H](C)[C@H]3[C@H](Cc4c[nH]c5ccccc45)NC(=O)[C@]32C(=O)/C=C/C(=O)[C@@H]1O | x | 98 | 76 | -53 | 73 | 88
O=C1NC(=O)N(Cc2ccccc2)C(=O)/C1=C/C=C/c1ccco1 | 88.4 | n | n | n | 86.8 | n

Bioassay records (PubChem BioAssay)
